Test results published in PubChem BioAssay (NCATS).
Inconclusive results are not listed. Entries that show only a call come without a potency. Activity calls are given as the source filed them. The call rests on the fitted dose curve; in most records, active means well fitted inhibition curve with a large enough effect; inconclusive means small, poorly fitted or top-dose-only effect; inactive means flat fitted curve, though single readings scatter.

Assay: qHTS to identify inhibitors of the type 1 interferon - major histocompatibility complex class I in skeletal muscle: primary screen against the NCATS Pharmaceutical Collection (AID 1347407)
Conditions: human skeletal muscle cells, IFN-b-induced MHC-I HiBiT luminescence, 24 h; series mostly up to 45.9 µM
Summary of the method: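 Immortalized human myoblasts (C25cl48) with HiBiT knocked into endogenous HLA-B*08:01 were stimulated with 4.0 ng/ml IFN-beta and treated with compounds ([…] top 46 uM) for 24 hrs at 37 C. HiBiT lytic luminescence read.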
Potency means the concentration at half of the fitted maximal effect.

Row | SMILES | Potency
1 | CCCCCCCCCCCCCCCCOP(=O)([O-])OCC[N+](C)(C)C | inactive
2 | CC(C)COC(=O)c1ccc(N)cc1 | inactive
3 | CC(C)=CCC1C(=O)N(c2ccccc2)N(c2ccccc2)C1=O | 18.7 µM (active)
4 | C[C@H](O)C(=O)Nc1c(I)c(C(=O)NC(CO)CO)c(I)c(C(=O)NC(CO)CO)c1I | inactive
5 | CC(C)n1nc(-c2cc3cc(O)ccc3[nH]2)c2c(N)ncnc21 | 4.7 µM (active)
6 | CCCCC1=NC2(CCCC2)C(=O)N1Cc1ccc(-c2ccccc2-c2nn[nH]n2)cc1 | inactive
7 | COc1cc2c(cc1OC)[C@@H]1CC(=O)[C@@H](CC(C)C)CN1CC2 | inactive
8 | Cc1ccc(Nc2c(F)cccc2Cl)c(CC(=O)O)c1 | inactive
9 | O=C1OC(c2ccc(O)cc2)(c2ccc(O)cc2)c2ccccc21 | inactive
10 | NCCCC[C@H](N[C@@H](CCc1ccccc1)C(=O)O)C(=O)N1CCC[C@H]1C(=O)O | inactive
11 | CC(=O)OCC(=O)[C@@]1(O)[C@H](C)C[C@H]2[C@@H]3CCC4=CC(=O)C=C[C@]4(C)[C@@]3(F)[C@@H](O)C[C@@]21C | inactive
12 | NC(CS)C(=O)O (configuration not stated) | inactive
13 | CC(=O)CC(c1ccc([N+](=O)[O-])cc1)c1c(O)c2ccccc2oc1=O (configuration not stated) | 1.49 µM (active)
14 | C[C@@H]1C[C@H]2[C@@H]3CCC4=CC(=O)C=C[C@]4(C)[C@@]3(F)[C@@H](O)C[C@]2(C)[C@H]1C(=O)CO | inactive
15 | Nc1ccc(C(=O)O)cc1 | inactive
16 | COC(=O)CCc1ccc(OCC(O)CNC(C)C)cc1 (configuration not stated) | inactive
17 | OC(CCN1CCCCC1)(c1ccccc1)c1ccccc1 | inactive
